Test results published in PubChem BioAssay (NCI).
This is part of a sample that, as a whole, favours compounds with a hit. Of some 79,000 tested, about 15% had one in any assay. Active and inactive are the calls of the source. No stated cut-off is given here; in the data, active means growth inhibition above about 70%; inactive means the rest.

Assay: NCI Yeast Anticancer Drug Screen. Data for the rad50EPP+ strain (AID 151);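 further: 0% = growth of vehicle-treated control cultures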
Details: S. cerevisiae rad50 mutant strain, active compounds read high
Protocol: Growth inhibition of yeast strains with defined genetic alterations is measured as a screen for potential anti-cancer activity. Selected strains with alterations in DNA damage repair or cell cycle control were exposed to compounds and growth inhibition was measured relative to vehicle treated controls. The strain used in this assay is rad50EPP+

Measured: growth inhibition

N#CSc1ccc(S(N)(=O)=O)cc1
inactive: at 1.2 µM -67% | at 3.7 µM -50% | at 11.0 µM -91% | at 33.0 µM -86% | at 100.0 µM -14%

CCN(CC)C(=S)N/N=C(/C)c1cccc(/C(C)=N\NC(=S)N(CC)CC)n1
active: at 100.0 µM 79%
inactive: at 1.2 µM 16% | at 3.7 µM 6% | at 11.0 µM 31% | at 33.0 µM 48%

O=C([O][Sn]([O]C(=O)c1ccccc1)([c]1ccccc1)[c]1ccccc1)c1ccccc1
inactive: at 1.2 µM 30% | at 3.7 µM 18% | at 11.0 µM 24% | at 33.0 µM 21% | at 100.0 µM 18%

CCCCCCCCCCC(=O)Cl
inactive: at 1.2 µM 18% | at 3.7 µM 22% | at 11.0 µM 25% | at 33.0 µM 40% | at 100.0 µM 46%

Cc1nn(-c2cc(Cl)ccc2[N+](=O)[O-])c(C)c1Cl
inactive: at 1.2 µM 4% | at 3.7 µM 8% | at 11.0 µM 14% | at 33.0 µM 19% | at 100.0 µM 10%

O=[N+]([O-])c1ccc2c(c1)C(N1CCN(CCO)CC1)Cc1ccc(F)cc1S2 (stereo not given)
inactive: at 1.2 µM -2% | at 3.7 µM -1% | at 11.0 µM -1% | at 33.0 µM -1% | at 100.0 µM 1%

O=[N+]([O-])c1cccc([N+](=O)[O-])c1S(=O)(=O)c1ccccc1
active: at 1.2 µM 76% | at 3.7 µM 88% | at 11.0 µM 93% | at 33.0 µM 94% | at 100.0 µM 92%

CC(Br)C(=O)c1ccc2cc(Br)c3ccccc3c2c1 (stereo not given)
inactive: at 1.2 µM 2% | at 3.7 µM 14% | at 11.0 µM 24% | at 33.0 µM 35% | at 100.0 µM 39%
